Screening results (PubChem BioAssay)
Hits are enriched below; roughly 3.3% of the tested compounds scored in any of these assays.
ERa coact pot = enhancers of ERα–SRC-1 coactivator binding, primary screen, biochemical, TR-FRET, ERα LBD, low estradiol; TR-FRET ERalpha-LBD/SRC-Cy5 coactivator binding, 2 h; 100 = basal binding, no effect; 86,000 compounds, 1.3% hits; coactivator binding (% of control), % at 25.6 µM; in the data active means activity above about 200%;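 further: binding measured in presence of low estradiol as agonist stimulus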
ERb coact inh = inhibitors of ERβ-SRC1 coactivator interaction, primary screen, biochemical, TR-FRET, ERβ LBD, SRC-1 peptide; Estrogen receptor beta (Homo sapiens), Q92731; TR-FRET ER-beta LBD / SRC1-Cy5 peptide binding; receptor agonist-loaded with 1 µM estradiol; inhibition, % at 25.6 µM; 86,000 compounds, 1.3% hits; AID 633, 2007;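 active means compounds whose percent inhibition of the receptor-coactivator binding signal exceeds about 50% in the single-dose screen, limit read from the data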
Target sequence (Q92731 whole entry, looked up, the tested form may be a part): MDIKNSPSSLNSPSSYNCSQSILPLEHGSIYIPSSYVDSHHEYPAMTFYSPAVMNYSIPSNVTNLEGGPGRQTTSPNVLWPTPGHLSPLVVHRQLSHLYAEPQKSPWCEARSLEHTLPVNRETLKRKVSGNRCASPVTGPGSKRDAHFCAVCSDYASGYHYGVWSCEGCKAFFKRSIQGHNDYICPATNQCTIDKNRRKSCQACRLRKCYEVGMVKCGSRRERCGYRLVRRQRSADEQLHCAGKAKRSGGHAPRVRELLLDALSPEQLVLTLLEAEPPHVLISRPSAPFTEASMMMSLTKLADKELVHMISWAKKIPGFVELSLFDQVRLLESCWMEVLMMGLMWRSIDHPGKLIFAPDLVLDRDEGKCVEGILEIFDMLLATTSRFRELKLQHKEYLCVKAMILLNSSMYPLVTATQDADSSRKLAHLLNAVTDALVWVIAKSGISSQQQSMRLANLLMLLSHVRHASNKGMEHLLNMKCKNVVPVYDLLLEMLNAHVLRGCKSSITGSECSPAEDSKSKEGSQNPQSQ
FAK blocker = FAK kinase inhibitors, primary screen, biochemical; Focal adhesion kinase 1 (Homo sapiens), Q05397; biochemical FAK kinase activity assay; inhibition, %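 (tested at 7 µM)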; 97,000 compounds, 0.84% hits; AID 727, 2007; in the data active means inhibition above about 19%
Smad3 inh = Smad3/FoxH1 peptide binding inhibitors, primary screen, biochemical, TR-FRET. inhibition, % at 25 µM. AID 630, 2007. 88,000 compounds, 0.29% hits. TR-FRET Smad3/Dy647-FoxH1 peptide binding, europium anti-His. Mothers against decapentaplegic homolog 3 (Homo sapiens), P84022;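 active means compounds that reduce the energy-transfer binding signal between the protein and its labelled peptide by more than half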
ERa coact inh = ERα–SRC-1 coactivator interaction inhibitors, primary screen, biochemical, TR-FRET, ERα LBD, estradiol-bound | Estrogen receptor (Homo sapiens), P03372 | TR-FRET ER-alpha LBD / SRC-1 peptide | inhibition, % at 25.6 µM | 86,000 compounds, 1.7% hits | AID 629, 2007; in the data active means inhibition above about 50%
Hits are given with their value; 0 = inactive; - = no result given; [ ] = dose if it differs, or a comment.

SMILES | ERa coact pot | ERb coact inh | FAK blocker | Smad3 inh | ERa coact inh
CCCc1nc2n[nH]c(N)c2c2c1COC(C)(C)C2 | 0 | 0 | 0 | 0 | 0
O=C(O)CCCSc1ccccc1 | - | - | - | 0 | -
Cc1ccc(C(=O)Nc2nc3ccccc3n2CCN2CCCC2)cc1 | 284[fluorescence artefact?] | 0 | 0 | 0 | 0
CN1CCN(CC(=O)N2c3ccccc3Sc3cc4ccccc4cc32)CC1 | - | - | - | 0 | -
CCCc1cc2c(=O)c(-c3ccc4c(c3)OCCO4)coc2cc1OC(=O)c1ccco1 | 0 | 0 | 0 | 0 | 50.8
C[N+](C)([O-])CCC=C1c2ccccc2CCc2ccccc21 | - | - | - | 0 | -
Cc1cc(C)c(C(=O)CC2(O)C(=O)Nc3ccccc32)cc1C (stereo not given) | 0 | 0 | 0 | 0 | 0
CCc1cc(=O)oc2cc(OCC(=O)N3CCc4ccccc43)ccc12 | 200.3[fluorescence artefact?] | 0 | - | 0 | 0
Fc1ccccc1-c1nc(N2CCCCC2)c2ccccc2n1 | 0 | 0 | - | 0 | 0
CCc1nnc2n1N=C(c1ccc(-c3ccc(Cl)cc3Cl)o1)CS2 | 0 | 0 | 0 | 0 | 0
COc1ccc(-c2cc3nc4c(c(=O)n3[nH]2)CCC4)cc1 | 0 | 0 | 0 | 0 | 52[fluorescence artefact?]
Cc1ccc2nc(NC(=O)CSCc3ccccc3)sc2c1 | 0 | 85[fluorescence artefact?] | 0 | 0 | 0
Cc1onc(-c2c(F)cccc2Cl)c1C(=O)OCC(=O)NCc1ccco1 | 0 | 0 | 0 | 0 | 52
CCc1cc2c(=O)c(-c3ccc4c(c3)OCCO4)coc2cc1OC(=O)c1ccco1 | 212.6[fluorescence artefact?] | 57.7[fluorescence artefact?] | 0 | 0 | 70.3[fluorescence artefact?]
O=C(c1cccnc1)N1CCCc2ccccc21 | 0 | 0 | 0 | 0 | 0
CCOC(=O)C1=C(O)/C(=C/c2cn(CC(=O)NCC3CCCO3)c3ccccc23)SC1=Nc1ccc(C)cc1 (stereo not given) | 0 | 0 | 0 | 0 | 78
CCOC(=O)N1CCN(S(=O)(=O)c2ccc(C(=O)Nc3nc4ccccc4s3)cc2)CC1 | 280[fluorescence artefact?] | 0 | 0 | 0 | 0
COc1ccc(N2C(=O)c3ccc(NC(C)=O)cc3C2=O)cc1 | 0 | 0 | 0 | 0 | 0
O=C(Nc1cccc(C(F)(F)F)c1)c1cnc2n(c1=O)CCS2 | 285[fluorescence artefact?] | 0 | 0 | 0 | 0
CC1=NNC(=S)NCCCN2CCN(CCCNC(=S)NN=C(C)C=NNC(=S)NCCCN3CCN(CCCNC(=S)NN=C1)CC3)CC2 | - | - | - | 0 | -
O[C@@H](COc1cccc2ccccc12)CN1CCOCC1 | - | - | - | 0 | -
Oc1ccccc1-c1nc(N2CCN(Cc3ccccc3)CC2)c2ccccc2n1 | 237[fluorescence artefact?] | 0 | 0 | 0 | 0
COC(=O)[C@@H]1C(O)[C@H](C(=O)OC)[C@@H](C)N(C)[C@H]1C (stereo not given in full) | - | - | - | 0 | -
CN(CC1CCCO1)S(=O)(=O)c1ccc(C(=O)Nc2nc3cc4c(cc3s2)OCO4)cc1 (stereo not given) | 0 | 0 | 0 | 0 | 63[fluorescence artefact?]
CN(CC(=O)Nc1sccc1C#N)C1CCCCC1 | 0 | 60[fluorescence artefact?] | 0 | 0 | 79[fluorescence artefact?]
SMILES | ERa coact pot | ERb coact inh | FAK blocker | Smad3 inh | ERa coact inh
O=C(O)c1ccccc1NCn1c(=S)sc2ccccc21 | - | - | - | 0 | -
C[C@@](O)(CNS(=O)(=O)c1ccccc1)c1ccccc1 | - | - | - | 0 | -
CN(C)c1ccc(/C=C2\C(=O)N(c3ccc([N+](=O)[O-])cc3)N=C2N2CCOCC2)cc1 | 0 | 0 | 20 | 0 | 0
COc1ccc(C2CC(=O)Nc3ccccc3S2(=O)=O)cc1OC (stereo not given) | 0 | 50 | - | 0 | 0
COc1ccc(-c2nnc(SCc3c(C)noc3C)n2N)cc1OC | 0 | 0 | 0 | 0 | 0
CCc1ccccc1NC(=O)c1cnc2scc(C)n2c1=O | 216[fluorescence artefact?] | 0 | 0 | 0 | 0
CCOC(=O)C(Sc1nn(C)c(=S)s1)C(C)=O (stereo not given) | 0 | 0 | 0 | 0 | 0
CC(C)(C)c1ccc(O)c(CN(Cc2c(O)ccc3ccccc23)C2CCCCC2)c1 | - | - | - | 0 | -
C[C@@H](SCc1ccccc1)C(=O)O | - | - | - | 0 | -
Cc1ccc(NC(=O)Cn2cccc2)c(C)c1 | 0 | 0 | 0 | 0 | 0
CC(=O)Oc1ccc(C(=O)Nc2ccc3c(c2)C(=O)N(CCC(=O)O)C3=O)cc1 | 708.7[fluorescence artefact?] | 0 | 0 | 0 | 0
Cc1ccc(S(=O)(=O)c2cc3c(=O)n4ccccc4nc3n(Cc3ccco3)c2=N)cc1 | 0 | 63[fluorescence artefact?] | 0 | 0 | 0
Cc1ccc(NC(=O)c2cc(-c3cccc(O)c3)on2)cc1C | 0 | 0 | 0 | 0 | 0
Cn1c(N)nc2c(nc(OCc3ccccc3)n2[C@H]2O[C@H](CO)[C@@H](O)[C@@H]2O)c1=O | - | - | - | 73.8 | -
Nc1nc(SCC(=O)O)[nH]c(=O)c1N | - | - | - | 0 | -
COc1ccc(C(=O)[C@H](Br)[C@H](Br)C(=O)O)cc1 | - | - | - | 0 | -
COc1ccc(-c2cc(C(=O)NCc3ccc(Cl)cc3)no2)cc1OC | - | - | 0 | - | -
COc1ccc(Nc2nnc(SCc3cc(=O)n4ccsc4n3)s2)cc1 | 0 | 52.1 | 0 | 0 | 76.4[fluorescence artefact?]
COc1cccc2sc(NC(=O)c3ccc(S(=O)(=O)N4CCOCC4)cc3)nc12 | 0 | 0 | 0 | 0 | 0
CCOC(=O)c1cc2c(N)c(C(=O)c3cc(C#N)c(SC)nc3C)sc2nc1C | 0 | 0 | 0 | 0 | 68.7[fluorescence artefact?]
O=C(NC1CCSC1=O)c1ccccc1 (stereo not given) | 0 | 0 | 0 | 0 | 0
COc1cc(/C=c2\s/c(=C(/C#N)C(=O)N3CCCC3)n(-c3ccccc3)c2=O)ccc1O | 0 | 0 | 0 | 0 | 59
OCCSc1nc2ccccc2n1CCOc1ccccc1 | 0 | 0 | 0 | 0 | 0
COc1cccc(C(=O)Nc2ccc3nc(N4CCN(c5ncccn5)CC4)cc(C)c3c2)c1OC | - | - | 0 | - | -
COc1cc(OC)nc(NC(=O)C(C)C)n1 | 0 | 0 | 0 | 0 | 62.1
SMILES | ERa coact pot | ERb coact inh | FAK blocker | Smad3 inh | ERa coact inh
COc1ccc(-c2ccc(-c3noc(-c4ccccc4F)n3)c(OC)n2)cc1 | 241[fluorescence artefact?] | 0 | 0 | 0 | 0
N#C/C(=N\Nc1ccc(Cl)cc1)C(=O)c1ccccc1 | - | - | 0 | - | -
CCOC(=O)c1cc2c(c(CSc3nc4ccccc4c(=O)n3Cc3ccco3)c1)OCOC2 | 337 | 0 | 0 | 0 | 0
O=c1[nH]c2ccccc2nc1N1CCOCC1 | 0 | 0 | 0 | 0 | 0
C[C@H]1C[C@@H]2[C@@H]3CCC4=CC(=O)C=C[C@@]4(C)[C@@]3(Cl)[C@H](Cl)C[C@@]2(C)[C@]1(O)C(=O)COP(=O)(O)O | - | - | - | 0 | -
O=C(Nc1nc2c(s1)CN(Cc1ccccc1)CC2)c1cccc(S(=O)(=O)N2CCc3ccccc32)c1 | 500[fluorescence artefact?] | 0 | 0 | 0 | 0
CCCc1cc(=O)[nH]c(/N=C(/NC(=O)C(C)N2C(=O)c3ccccc3C2=O)Nc2ccccc2)n1 (stereo not given) | 0 | 0 | 0 | 53 | 0
CC1(C)Cc2ccccc2-c2nnc(SCC(=O)Nc3nc4ccccc4s3)n21 | 0 | 0 | 0 | 0 | 55.7[fluorescence artefact?]
COc1ccccc1N1CCN(C(=O)c2cc3c(s2)CCC3)CC1 | 0 | 0 | 0 | 0 | 64.3
COCC(=O)Nc1nc2ccc(C)cc2s1 | 0 | 0 | 0 | 0 | 0
O=c1c2ccccc2nc(SCc2cc(F)cc3c2OCOC3)n1Cc1ccco1 | 227[fluorescence artefact?] | 0 | 0 | 0 | 0
